# IL-1B inflam inh: qHTS for Inhibitors of Inflammasome Signaling: IL-1-beta AlphaLISA Primary Screen. THP-1 LPS/ATP IL-1B secretion, AlphaLISA, 16 h; hits give low values. activity change, % at 57.5 µM. hit rate 4.7% among 360,000; in the data active = activity change below about -50%; inconclusive = mostly about -30% to -49%; note: % is set by controls: 0 for no effect and ±100 for the full control effect
#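 Secreted IL-1B measured by AlphaLISA bead assay after 16 h compound exposure of THP-1 cells; compounds (final up to 57.5 uM) added 1 h before LPS (250 ng/mL) and ATP (1.25 mM) stimulation; lower signal means less secretion.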
# TDP1 cell CPT: qHTS for Inhibitors of human tyrosyl-DNA phosphodiesterase 1 (TDP1): qHTS in cells in presence of CPT. hit rate 12% among 420,000. chicken DT40 Tdp1-/-;hTDP1 cells + 20 nM CPT, ATP luminescence, 48 h. Potency, µM (highest dose often 46.2 µM), for the others: at the top dose activity change, negative = growth inhibition, most hits filed as inhibitors. AID 686979, 2013; note: potency is the fitted concentration of half-maximal effect; % is set by controls: 0 for no effect and ±100 for the full control effect; nearly all actives have a fitted effect of over 55% in size
#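 Chicken DT40 Tdp1-/- cells stably complemented with human TDP1 were seeded at 400 cells/well in medium containing 20 nM camptothecin, exposed to pin-transferred compounds, and grown at 37 °C for at least 48 hr. Viability was read as ATP luminescence.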
# HepG2 tox: qHTS for Inhibitors of TGF-b: Cytotox Counterscreen | HepG2 CAGA-GFP viability, ATP luminescence, 18 h | Potency, µM (top dose mostly 46.1 µM), for the others: at the top dose activity change, negative = cytotoxicity, usual class: cytotoxic | hit rate 0.76% among 410,000 | AID 588856, 2011; note: potency is the fitted concentration of half-maximal effect
#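 HepG2 CAGA-GFP cells (1000/well, DMEM with 1% FBS) received compound, then TGF-beta at 500 pg/mL final, and were incubated 18 hours at 37 degrees C. Viability was read by CellTiter-Glo luminescence. Media-only wells were set as complete cell-killing and DMSO as no toxicity.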
# ASM inhibitor: Inhibitors of Secretory Acid Sphingomyelinase (S-ASM): qHTS; Sphingomyelin phosphodiesterase (Homo sapiens), P17405; placental ASM, HMU-PC fluorogenic substrate, 60 min; Potency, µM (series often up to 57.5 µM), for the others: at the top dose activity change, negative = inhibition, most hits filed as inhibitors; hit rate 0.006% among 340,000; AID 504937, 2011; note: potency is the fitted concentration of half-maximal effect
# Target sequence (P17405 47-631 limits assumed): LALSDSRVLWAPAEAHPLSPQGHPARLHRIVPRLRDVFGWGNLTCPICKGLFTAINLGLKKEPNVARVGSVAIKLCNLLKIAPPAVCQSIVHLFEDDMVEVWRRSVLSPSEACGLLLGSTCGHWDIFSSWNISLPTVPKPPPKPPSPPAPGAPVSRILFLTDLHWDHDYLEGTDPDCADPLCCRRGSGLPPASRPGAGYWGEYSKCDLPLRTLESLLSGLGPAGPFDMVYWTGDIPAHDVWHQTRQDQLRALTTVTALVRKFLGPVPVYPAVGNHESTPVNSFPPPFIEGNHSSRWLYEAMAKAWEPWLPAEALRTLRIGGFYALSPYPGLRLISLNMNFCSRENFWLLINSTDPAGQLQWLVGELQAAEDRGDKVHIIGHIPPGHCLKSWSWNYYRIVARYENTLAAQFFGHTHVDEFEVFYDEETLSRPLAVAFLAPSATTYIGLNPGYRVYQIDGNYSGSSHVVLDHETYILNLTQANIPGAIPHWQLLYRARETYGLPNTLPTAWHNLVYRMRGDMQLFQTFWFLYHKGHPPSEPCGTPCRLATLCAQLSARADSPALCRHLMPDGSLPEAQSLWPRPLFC
#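 qHTS format. ASM enzyme prepared from human placenta hydrolyses the fluorogenic substrate HMU-PC0 (9 uM final) over 60 min at 37 °C after a 10 min compound preincubation.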
# DT40 TDP1 no CPT: qHTS for Inhibitors of human tyrosyl-DNA phosphodiesterase 1 (TDP1): qHTS in cells in absence of CPT | DT40 Tdp1-/- hTDP1 cells, no CPT, ATP luminescence, 48 h | Potency, µM (highest dose often 46.2 µM), without a hit: at the top dose activity change, negative = growth inhibition, usual class: inhibitors | hit rate 15% among 420,000 | AID 686978, 2013; note: potency is the fitted concentration of half-maximal effect; % is set by controls: 0 for no effect and ±100 for the full control effect; nearly all actives have a fitted effect of over 55% in size
#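 Seeded 400 DT40-hTDP1 cells/well (vehicle DMSO, no 20 nM CPT); pinned compounds; ≥48 hr at 37 °C; CellTiter-Glo luminescence as viability measure.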
# TGFb SMAD3 inh: qHTS for Inhibitors of TGF-b; Potency, µM (highest dose often 46.1 µM), for the others: top-dose activity, negative = inhibition, actives largely listed as inhibitors; hit rate 1.2% among 410,000; HepG2 CAGA-GFP TGF-b/SMAD3 reporter, GFP fluorescence, 18 h; TGF-beta stimulated, 500 pg/mL final; note: potency is the fitted concentration of half-maximal effect; % is set by controls: 0 for no effect and ±100 for the full control effect; nearly all actives have a fitted effect of over 65% in size
#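 Smad-responsive CAGA-GFP expression was quantified in HEPG2 cells exposed to compounds and 500 pg/mL final TGF-beta for 18 h at 37 degrees C; unstimulated wells defined full inhibition.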
# * marks the source's active call; other numbers are inactive results; ? = inconclusive; nt = no result given; [ ] = remark or other dose. Rows were chosen to be rich in hits. Some 19% of all compounds tested hit in one or more screens of this group. Unless noted, calls come from the whole dose curve; as a rule, active = well fitted curve in the direction sought with a large enough effect; inconclusive = small, poorly fitted or top-dose-only effect, or another doubt; inactive = no such curve, though single readings can be large; an effect the other way counts as inactive or inconclusive.
SMILES,IL-1B inflam inh,TDP1 cell CPT,HepG2 tox,ASM inhibitor,DT40 TDP1 no CPT,TGFb SMAD3 inh
O=C(CSCc1ccccc1)N1CCN(Cc2ccc3c(c2)OCO3)CC1,?,?,-30%,-1%,?,-2%
Cc1nc2ccc(C(=O)N3CCC(O)(Cc4ccccc4)CC3)cn2c1N(C)C(=O)CCc1ccccc1,-15,?,0%,nt,?,3%
CCCC(=O)Nc1cc(OC)c(NC(=S)Nc2ccc(CC)cc2)cc1OC,-9,1%,-12%,-2%,16µM*,-7%
OC1C=CSc2nc3ccccc3n21 (stereo unspecified),?,13µM*,-1%,3%,15µM*,3%
COc1ccc(-c2csc(N(CCCN(C)C)C(=O)c3ccc(F)cc3)n2)cc1,-21,-35%,-5%,1%,?,-1%
CCc1nc2ccc(C(=O)NCCc3ccc(OC)c(OC)c3)cc2nc1CC,-26,16µM*,-5%,-4%,23µM*,1%
Cc1ccc(-n2ncc3c(N4CCCCC4)ncnc32)cc1Cl,nt,-19%,-7%,nt,?,-2%
Cc1ccsc1/C=N/Nc1nc(=O)[nH]nc1C,8,21µM*,11µM*,-1%,15µM*,?
CN(C)c1nc2cc3c(cc2cc1CN(CC1CCCO1)C(=O)c1cccc(F)c1)OCO3 (stereo unspecified),nt,18%[9.04 µM],nt,nt,-3%,nt
OCc1nc2ccccc2n1CCCCOc1ccccc1,-12,?,-18%,0%,?,-1%
O=C(OCc1ccccc1C(F)(F)F)c1ccc(Br)c(S(=O)(=O)N2CCOCC2)c1,-12,?,-8%,-1%,?,-6%
CCCCCN(C(=O)CCC(=O)OC(C)C(=O)Nc1ccccc1C)c1c(N)n(CCCC)c(=O)[nH]c1=O (stereo unspecified),-26,2%,-34%,nt,-2%,-11%
COc1cc(CN2CCN(Cc3ccc(C)cc3)C(CCO)C2)cc(OC)c1O (stereo unspecified),1,21µM*,2%,-4%,?,3%
COc1ccc(CCN=C(NS(=O)(=O)c2ccc(Cl)cc2)c2ccccc2)cc1,-66*,?,1%,-4%,?,3%
Cc1ccccc1OCC(=O)OCC(=O)NCCc1ccccc1,-4,-9%,-5%,-1%,-7%,-6%
COc1ccc(C)cc1NC(=O)CNc1ccccc1CN(C)C1CCCCC1,-4,18µM*,-22%,3%,?,-23%
O=C(N/N=C/c1cccs1)c1ccc2ncccc2c1,-21,1%,-2%,-3%,-2%,-16%
CCOC(=O)NC(C(Cl)(Cl)Cl)S(=O)(=O)c1ccccc1 (stereo unspecified),-87*,?,20%,-3%,?,-6%
COC(=O)CNC(c1ccccc1Cl)c1cc(Br)ccc1NS(=O)(=O)c1ccc(C)cc1 (stereo unspecified),10,?,-2%,-28%,16µM*,?
CCCn1ccc2c(OCC(=O)NCc3ccccc3Cl)cccc2c1=O,nt,?,-35%,nt,23µM*,-30%
NC(=O)CC(NC(=O)c1ccc(Br)cc1)c1ccc(N2CCN(c3ccccc3)CC2)c([N+](=O)[O-])c1 (stereo unspecified),-29,?,-17%,-4%,?,?
CC(C)COc1ccc(CC(=O)NO)cc1,nt,8.9µM*,3%,nt,?,3%
Cc1cc(N2CCN(C)CC2)nc2ccc(NC(=S)NCCN3CCc4ccccc4C3)cc12,-1,?,-64%,121%,?,?
CCC(C)NCCCOc1ccc(Cl)cc1C(C)(C)C (stereo unspecified),-8,?,-34%,4%,?,-25%
CSc1ccc(C(O)c2ncc(-c3ccc(F)cc3)[nH]2)cc1 (stereo unspecified),10,29µM*,-20%,nt,15µM*,-5%
SMILES,IL-1B inflam inh,TDP1 cell CPT,HepG2 tox,ASM inhibitor,DT40 TDP1 no CPT,TGFb SMAD3 inh
CC(O)(c1cccc(F)c1)c1nc(-c2csc3ccccc23)cs1 (stereo unspecified),34,?,-66%,nt,?,13µM*
CC1CCC2(CC1)NC(=O)N(CC(=O)c1ccc(CNC(=O)C(C)(C)C)s1)C2=O (stereo unspecified),8,-29%,-17%,-2%,-1%,-13%
O=[N+]([O-])c1ccc2ccn(C3OCC(O)C(O)C3O)c2c1 (stereo unspecified),-22,10%,-1%,0%,3%,-2%
COc1ccc(/C=N/NC(=O)c2ccc(CN3C(=O)c4cccc5cccc3c45)cc2)cc1O,16,?,-6%,41%,?,?
Cc1ccc(-c2cn(-c3ccccc3)c3[n+]2CCCS3)cc1,-63*,0.65µM*,-7%,-1%,0.37µM*,?
COc1ccc(NC(=O)c2oc3ccccc3c2NC(=O)C2CC2)cc1,?,?,-14%,13%,?,16%
O=C1/C(=C/c2cccnc2)SC(=S)N1c1ccccc1,17,-16%,-7%,-2%,-8%,-11%
CCOC(=O)Nc1ccc2nc(N3CCCCCC3)sc2c1,46,3.7µM*,10%,-9%,2.6µM*,-3%
CCOC(=O)c1c(S(=O)(=O)Nc2ccccn2)c(C)n(C)c1C,15,11%,7%,2%,12%,6%
Cc1ccc(CSCCNC(=O)c2ccccc2)cc1,3,-21%,0%,2%,-36%,2%
COc1cccc(CNC(=O)c2cccnc2Sc2ccccc2)c1,?,-3%,-3%,2%,12%,-1%
CCOCCCn1c(=N)c(S(=O)(=O)c2ccccc2)cc2c(=O)n3cc(C)ccc3nc21,21,?,-8%,21%,16µM*,33%
CCCCOC(=O)c1ccc(OC(=O)c2sc3ncn(Cc4cccc(F)c4)c(=O)c3c2C)cc1,nt,-10%,-22%,nt,-17%,-10%
Cc1onc(-c2ccccc2Cl)c1C(=O)NCc1nc(-c2ccc(C(F)(F)F)cc2)no1,-76*,?,18%,-11%,15µM*,?
COc1ccc(N2CCN(c3ncnc4c3[nH]c3ccccc34)CC2)cc1,-30,3.7µM*,-3%,-7%,2.3µM*,-7%

# Source: PubChem BioAssay
